Here are results for ten compounds from PMC5540273 (PLoS ONE, 2017).

Read-outs that look alike come from different tables or passages of the source.

The test system of one experiment is SRPK3. Particulars: concentration: 1 μM, replicates: in singlicate; n = 1.
The subject of another experiment is STK16. The following applies: concentration: 1 μM, replicates: in singlicate; n = 1.
The next experiment deals with STK33. The following applies: concentration: 1 μM, replicates: in singlicate; n = 1.
The test system of a further experiment is STK35. The following applies: concentration: 1 μM, replicates: in singlicate; n = 1.
The subject of the next experiment is STK36. The following applies: concentration: 1 μM, replicates: in singlicate; n = 1.
A further experiment deals with STK39. The following applies: concentration: 1 μM, replicates: in singlicate; n = 1.
For another experiment, the system named is SYK. Particulars: concentration: 1 μM, replicates: in singlicate; n = 1.
The test system of a further experiment is SgK110. The following applies: concentration: 1 μM, replicates: in singlicate; n = 1.
The test system of another experiment is T1, TAK1.
T1 construct: gene MAP3K7
The following applies: concentration: 1 μM, replicates: in singlicate; n = 1.

The test system of the next experiment is TAOK1. The following applies: concentration: 1 μM, replicates: in singlicate; n = 1.
The next experiment relates to TAOK2. Particulars: concentration: 1 μM, replicates: in singlicate; n = 1.
Another experiment concerns TAOK3. The following applies: concentration: 1 μM, replicates: in singlicate; n = 1.
For the next experiment, the system named is TBK1. Particulars: concentration: 1 μM, replicates: in singlicate; n = 1.
Another experiment deals with TEC. Particulars: concentration: 1 μM, replicates: in singlicate; n = 1.
The next experiment deals with TESK1. Particulars: concentration: 1 μM, replicates: in singlicate; n = 1.
In another experiment the test system is TGFBR1. The following applies: n = 1.
For a further experiment, the system named is TGFBR2. Particulars: concentration: 1 μM, replicates: in singlicate; n = 1.
A further experiment relates to TIE1. The following applies: concentration: 1 μM, replicates: in singlicate; n = 1.
A further experiment relates to T2, TIE2.
T2 construct: gene TEK
Particulars: concentration: 1 μM, replicates: in singlicate; n = 1.

The next experiment deals with TLK1. The following applies: concentration: 1 μM, replicates: in singlicate; n = 1.
Setting [1] is: concentration: 1 μM, replicates: in singlicate.
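Further: KINOMEscan kinase panel screen.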

`O=c1cc(N2CCOCC2)nc2n(Cc3cccc(C(F)(F)F)c3)ccn12` [GSK2297543]: the “%Inh” value in the experiment with SRPK3, with STK16, in the experiment on STK33, in the experiment with STK35, in the experiment on STK36 and with STK39 was 0% throughout. The “%Inh” value was 27% in the experiment with SYK; 0% with SgK110; 0% with TAK1; 0% with TAOK1; 0% in the experiment with TAOK2; 0% in the experiment with TAOK3. The “%Inh” value in the experiment with TBK1 is listed as 24%; in the experiment with TEC, 0%; in the experiment with TESK1, 18%; with TGFBR1 (setting [1]), 0%; in the experiment with TGFBR2 it was 0%; with TIE1, 0%. Moreover, the “%Inh” value with TIE2 came out at 0%; in the experiment with TLK1, 12%.

For `O=C1NC(=O)C(N2CCc3ccccc32)=C1c1cccc(Cl)c1` [SB-408010], the “%Inh” value was determined as 31% in the experiment on SRPK3; 26% in the experiment with STK16; 0% with STK33; 19% in the experiment with STK35; 16% with STK36; 54% with STK39. The “%Inh” value is recorded as 0% in the experiment on SYK; 1% in the experiment on SgK110; 21% with TAK1; 0% in the experiment with TAOK1; 0% in the experiment on TAOK2; 0% in the experiment on TAOK3. Further, the “%Inh” value is on record as 0% in the experiment with TBK1; 0% in the experiment with TEC; 30% with TESK1; 0% in the experiment on TGFBR1 (setting [1]); 1% in the experiment on TGFBR2; 0% in the experiment with TIE1. Besides, the figures for the “%Inh” value with TIE2 and with TLK1 were 12% and 10%, respectively.

Take `N#Cc1c(N2CCOCC2)sc(-c2ccn[nH]2)c1-c1ccc(Cl)cc1`: the “%Inh” value in the experiment on SRPK3 was 0%; in the experiment with STK16, 33%; with STK33, 10%; in the experiment on STK35, 0%; in the experiment on STK36 it was 0%; with STK39, 17%. The “%Inh” value in the experiment on SYK was found to be 16%; in the experiment with SgK110 it was 0%; with TAK1, 14%; in the experiment with TAOK1 it was 0%; with TAOK2 it was 0%; with TAOK3 it was 0%. The “%Inh” value was found to be 12% in the experiment on TBK1; 12% in the experiment with TEC; 0% with TESK1; 19% in the experiment with TGFBR1 (setting [1]); 0% with TGFBR2; 0% in the experiment on TIE1. Also, the “%Inh” value is given as 5% in the experiment with TIE2 and 11% in the experiment on TLK1.

For the compound `O=C(Nc1cccc(-c2nn3ncccc3c2-c2ccnc(Nc3cccc(C(F)(F)F)c3)n2)c1)c1c(F)cccc1F` [GSK299495], the “%Inh” value in the experiment with SRPK3 is recorded as 0%; in the experiment on STK16, 3%; in the experiment with STK33 it was 0%; with STK35, 54%; with STK36 it was 99%; in the experiment with STK39 it was 15%. Moreover, the “%Inh” value in the experiment on SYK came out at 68%; in the experiment on SgK110 it was 0%; in the experiment on TAK1, 0%; in the experiment on TAOK1, 44%; in the experiment on TAOK2, 41%; in the experiment on TAOK3 it was 63%. The “%Inh” value is recorded as 6% in the experiment with TBK1; 96.8% in the experiment on TEC; 15% with TESK1; 8% in the experiment on TGFBR1 (setting [1]); 1% in the experiment with TGFBR2; 10% with TIE1. Also, the “%Inh” value with TIE2 and in the experiment on TLK1 was 0% throughout.

With `c1ccc(-c2n[nH]cc2-c2ccnc3ccccc23)nc1` [GW271431], the “%Inh” value in the experiment on SRPK3 is on record as 0%; with STK16 it was 18%; in the experiment on STK33 it was 8%; with STK35 it was 19%; with STK36, 0%; with STK39, 0%. Moreover, the “%Inh” value in the experiment on SYK is reported as 44%; with SgK110, 0%; in the experiment on TAK1, 50%; in the experiment with TAOK1 it was 0%; with TAOK2, 0%; with TAOK3, 0%. The “%Inh” value with TBK1 is reported as 12%; with TEC, 0%; with TESK1 it was 20%; in the experiment with TGFBR1 (1 µM), 90.1%; in the experiment with TGFBR2, 72%; in the experiment with TIE1, 3%. Further, the “%Inh” value in the experiment with TIE2 worked out at 0%; with TLK1, 2%.

Turning to `COc1ccc(Nc2ncc(C#N)c(Nc3ccccc3C(N)=O)n2)cc1N1CCN(C)CC1.Cl` [GSK1558669], the “%Inh” value was found to be 100% with SRPK3; 98.3% in the experiment on STK16; 99.2% in the experiment on STK33; 99.3% in the experiment with STK35; 99.5% in the experiment on STK36; 100% in the experiment with STK39. For the same compound, the “%Inh” value in the experiment with SYK is 98.6%; with SgK110, 66%; in the experiment on TAK1, 100%; in the experiment on TAOK1, 86%; in the experiment with TAOK2, 51%; with TAOK3 it was 91.3%. In addition, the “%Inh” value with TBK1 was 99.5%; in the experiment with TEC, 93.5%; with TESK1, 67%; in the experiment with TGFBR1 (setting [1]) it was 46%; in the experiment on TGFBR2, 27%; in the experiment with TIE1, 98.5%. Also, the figures for the “%Inh” value in the experiment on TIE2 and in the experiment on TLK1 were 97.2% and 96.2%, respectively.

With `COc1cc(Nc2nccc(N3CCC(NC(=O)c4cccc(NC(C)=O)c4)C3)n2)cc(OC)c1OC` (centres unmarked) [GSK1379754], the “%Inh” value was determined as 16% with SRPK3; 64% with STK16; 2% in the experiment with STK33; 0% in the experiment with STK35; 0% in the experiment on STK36; 0% in the experiment on STK39. For the same compound, the “%Inh” value amounted to 39% in the experiment with SYK; 2% in the experiment with SgK110; 0% in the experiment with TAK1; 0% with TAOK1; 0% in the experiment with TAOK2; 0% in the experiment with TAOK3. Besides, the “%Inh” value in the experiment on TBK1 is recorded as 17%; with TEC, 0%; in the experiment with TESK1, 15%; with TGFBR1 (setting [1]), 0%; in the experiment with TGFBR2, 0%; with TIE1 it was 61%. Further, the “%Inh” value with TIE2 and in the experiment with TLK1 was 0% in each case.

Consider `CCn1cnc2c(N)ncnc21` [GW345098], for which the “%Inh” value with SRPK3 stood at 18%; in the experiment on STK16, 12%; in the experiment on STK33, 10%; in the experiment with STK35, 0%; in the experiment on STK36 it was 5%; in the experiment with STK39, 0%. Moreover, the “%Inh” value in the experiment with SYK amounted to 3%; in the experiment with SgK110 it was 0%; in the experiment with TAK1 it was 4%; with TAOK1 it was 16%; in the experiment with TAOK2 it was 4%; in the experiment on TAOK3, 0%. In addition, the “%Inh” value worked out at 39% in the experiment on TBK1; 11% in the experiment with TEC; 4% with TESK1; 0% with TGFBR1 (setting [1]); 12% in the experiment on TGFBR2; 6% with TIE1. For the same compound, the “%Inh” value with TIE2 came to 2%; with TLK1, 22%.

Turning to `CSc1ccc(-c2cc3ncnc(SCC(=O)O)c3s2)cc1`, the “%Inh” value in the experiment on SRPK3 is reported as 0%; in the experiment on STK16, 2%; in the experiment with STK33 it was 8%; with STK35, 0%; in the experiment with STK36 it was 0%; in the experiment with STK39, 0%. Besides, the “%Inh” value is 15% with SYK; 0% in the experiment with SgK110; 18% in the experiment on TAK1; 0% in the experiment with TAOK1; 0% with TAOK2; 0% in the experiment with TAOK3. Moreover, the “%Inh” value with TBK1 stood at 0%; in the experiment with TEC, 0%; in the experiment with TESK1, 0%; in the experiment on TGFBR1 (setting [1]), 0%; in the experiment on TGFBR2, 12%; in the experiment with TIE1 it was 0%. Also, the “%Inh” value with TIE2 came to 0%; in the experiment on TLK1 it was 2%.

As for `C[C@@H](Oc1cc(-n2cnc3ccc(NC(=O)NC(C)(C)C)cc32)sc1C(N)=O)c1ccccc1Cl` [GSK346294], the “%Inh” value in the experiment with SRPK3 worked out at 0%; in the experiment with STK16, 22%; in the experiment on STK33, 0%; in the experiment on STK35, 0%; in the experiment on STK36 it was 0%; with STK39, 0%. Besides, the “%Inh” value in the experiment with SYK turned out to be 34%; with SgK110, 0%; with TAK1, 0%; in the experiment on TAOK1, 0%; in the experiment on TAOK2, 2%; in the experiment with TAOK3, 0%. Also, the “%Inh” value in the experiment on TBK1 is given as 27%; in the experiment with TEC, 20%; with TESK1, 0%; in the experiment on TGFBR1 (setting [1]), 0%; in the experiment on TGFBR2 it was 4%; in the experiment on TIE1 it was 3%. Besides, the “%Inh” value in the experiment with TIE2 is 0%; in the experiment with TLK1, 21%.
